# In PubChem BioAssay (Tox21):
# “And” between values parts separate entries of the source, which are not always exact repeats. Identical values can stand only once. The source made the active and inactive calls. Where a call stands in place of a potency, no number is given. Unless noted, calls follow the shape of the dose curve; as a rule, active = well fitted curve in the direction sought with a large enough effect in the repeat runs; inconclusive = weak or mixed curves; inactive = no such curve, though single readings can be large; an effect the other way counts as inactive or inconclusive.
# How the values were obtained:
# [1] = test system: thyroid hormone receptor (rat, GH3 cells); assay: qHTS assay to identify small molecule agonists of the thyroid receptor (TR) signaling pathway (AID 743066; calls by dose curve)
# [2] = biological target: Estrogen receptor (Homo sapiens) (UniProt P03372); assay: qHTS assay to identify small molecule antagonists of the estrogen receptor alpha (ER-alpha) signaling pathway (AID 743069; active = well fitted curve in the direction sought with a large enough effect in the signal ratio in the repeat runs, not every such curve was filed as active; inconclusive = weak or mixed curves, or effect the other way; inactive = no such curve, though single readings can be large or run the other way; the % refers to the signal ratio)
# Procedure, shortened: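 Reporter cells (ER-alpha-bla, HEK293 background) are conditioned overnight in stripped-serum medium (2% charcoal-stripped FBS). Compound and 17beta-estradiol exposure runs 18 hr at 37C, 5% CO2.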
# [3] = qHTS assay to identify small molecule antagonists of the estrogen receptor alpha (ER-alpha) signaling pathway - cell viability counter screen (AID 743074; calls by dose curve;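 also: HEK293 cells carrying ER-alpha-UAS-bla reporter stimulated with 17beta-estradiol; nearly all actives have a fitted effect of over 45% in size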)
# [4] = biological target: Estrogen receptor (Homo sapiens) (UniProt P03372); assay: qHTS assay to identify small molecule agonists of the estrogen receptor alpha (ER-alpha) signaling pathway (AID 743075; calls by dose curve;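 also: HEK293 GripTite cells with ER-alpha and UAS-driven beta-lactamase reporter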; also: potency is read from the fitted curve at half-maximal effect)
# [5] = qHTS assay to identify small molecule antagonists of the estrogen receptor alpha (ER-alpha) signaling pathway using the BG1 cell line - cell viability counter screen (AID 743081);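 also: compound given together with 17beta-estradiol as the ER stimulus; series mostly up to about 70 µM; nearly all actives have a fitted effect of over 45% in size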
# Aromatase (Homo sapiens) = Aromatase (Homo sapiens) (UniProt P11511); assay: qHTS assay to identify aromatase inhibitors (AID 743083); also: series mostly up to about 70 µM; nearly all actives have a fitted effect of over 55% in size
# [6] = qHTS assay to identify aromatase inhibitors - cell viability counter screen (AID 743084);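 also: cells stimulated with testosterone during compound exposure; nearly all actives have a fitted effect of over 55% in size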; also: potency is read from the fitted curve at half-maximal effect
# [7] = biological target: Aryl hydrocarbon receptor (Homo sapiens) (UniProt P35869); assay: qHTS assay to identify small molecule that activate the aryl hydrocarbon receptor (AhR) signaling pathway (AID 743085); also: nearly all actives have a fitted effect of over 15% in size; also: potency is read from the fitted curve at half-maximal effect;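 as to activation: HG2L7.5c1 human HepG2 liver cells with stably integrated DRE-driven firefly reporter; series mostly up to about 70 µM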
# Procedure, shortened: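 AhR agonist activity is inferred from enhanced light output of a DRE-controlled firefly luciferase reporter in HepG2 cells, measured with ONE-Glo following 24 h treatment at 37C.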
# [8] = qHTS assay to identify small molecule that activate the aryl hydrocarbon receptor (AhR) signaling pathway - cell viability counter screen (AID 743086);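 also: HepG2 liver cells carrying the AhR DRE luciferase reporter; series mostly up to about 70 µM; nearly all actives have a fitted effect of over 45% in size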
# Procedure, shortened: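 HepG2-AhR-luc (HG2L7.5c1) cells, 4000/well, treated 24 h at 37 C with compound; viability measured as CellTiter-Fluor fluorescence after 30 min in the same wells as the luciferase read.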
# [9] = biological target: Peroxisome proliferator-activated receptor gamma (Homo sapiens) (UniProt P37231); assay: qHTS assay to identify small molecule agonists of the peroxisome proliferator-activated receptor gamma (PPARg) signaling pathway (AID 743094; active = well fitted activation curve with a large enough effect in the signal ratio in the repeat runs, not every such curve was filed as active; inconclusive = weak or mixed curves, or effect the other way; inactive = no such curve, though single readings can be large or run the other way; the % refers to the signal ratio)
# Procedure, shortened: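 Quantitative HTS agonist mode: stable HEK293H line with UAS-beta-lactamase reporter under PPARg control, 17 h compound exposure at 37C, fluorescence after 1 h FRET substrate loading at room temperature.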
# [10] = qHTS assay for small molecule agonists of the antioxidant response element (ARE) signaling pathway (AID 743202; active = well fitted activation curve with a large enough effect in the signal ratio in the repeat runs, not every such curve was filed as active; inconclusive = weak or mixed curves, or effect the other way; inactive = no such curve, though single readings can be large or run the other way; the % refers to the signal ratio; also: potency is read from the fitted curve at half-maximal effect)
# Procedure, shortened: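 Agonist mode reporter screen: HepG2 cells with ARE-controlled beta-lactamase are incubated with test compounds for 16 h at 37 C, and beta-lactamase activity is measured as fluorescence of cleaved B/G FRET substrate.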
# [11] = qHTS assay for small molecule agonists of the antioxidant response element (ARE) signaling pathway - cell viability counter screen (AID 743203; calls by dose curve; also: nearly all actives have a fitted effect of over 55% in size)
# Procedure, shortened: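 Seeded at 2,000 cells/well, ARE-bla HepG2 cells were incubated 5 hrs before compound addition. After 16 hrs of treatment at 37C with 5% CO2, CellTiter-Glo reagent was added and luminescence read 30 min later.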
# [12] = qHTS assay for small molecule activators of the heat shock response signaling pathway - cell viability counter screen (AID 743209); also: nearly all actives have a fitted effect of over 50% in size
# Procedure, shortened: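 First, HSE-bla HeLa cells were seeded at 1500 cells/well and kept overnight at 37 C. Next, compounds were pinned in and incubated 5 h. After the FRET substrate step, CellTiter-Glo was added and luminescence read 30 min later.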
# [13] = qHTS assay for small molecule activators of the heat shock response signaling pathway (AID 743210; active = well fitted activation curve with a large enough effect in the signal ratio in the repeat runs, with a control signal flat, not every such curve was filed as active; inconclusive = weak or mixed curves; the % refers to the signal ratio;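 also: HeLa cells with beta-lactamase reporter driven by heat shock elements; series mostly up to about 63 µM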)
# Procedure, shortened: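 Quantitative high-throughput format using an engineered HeLa line in which heat shock response elements drive beta-lactamase; after 5 h with compound, cells received a B/G FRET substrate and fluorescence was read.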
# [14] = qHTS assay to identify small molecule agonists of the peroxisome proliferator-activated receptor delta (PPARd) signaling pathway - cell viability counter screen (AID 743211); also: nearly all actives have a fitted effect of over 55% in size
# Procedure, shortened: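 qHTS cell viability: PPARd-bla HEK293H; 17 h cpd, 37C; CellTiter-Glo, luminescence at 30 min RT.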
# [15] = biological target: Peroxisome proliferator-activated receptor delta (Homo sapiens) (UniProt Q03181); assay: qHTS assay to identify small molecule agonists of the peroxisome proliferator-activated receptor delta (PPARd) signaling pathway (AID 743212; calls by dose curve)
# Procedure, shortened: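 Quantitative high-throughput agonist screen in a HEK293H beta-lactamase reporter line under UAS control. Compounds in DMSO, at 37 C. Fluorescence read after 2 h with FRET substrate at room temperature.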
# [16] = biological target: Estrogen receptor (Homo sapiens) (UniProt P03372); assay: qHTS assay to identify small molecule agonists of the estrogen receptor alpha (ER-alpha) signaling pathway using the BG1 cell line (AID 743079); also: nearly all actives have a fitted effect of over 20% in size; also: potency is read from the fitted curve at half-maximal effect
# [17] = qHTS assay to identify small molecule antagonists of the estrogen receptor alpha (ER-alpha) signaling pathway using the BG1 cell line (AID 743080; calls by dose curve; also: nearly all actives have a fitted effect of over 25% in size; also: potency is read from the fitted curve at half-maximal effect)
# Procedure, shortened: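 Antagonist mode: compounds in DMSO were pinned onto BG1-Luc-4E2 cells alongside 17beta-estradiol agonist, incubated 21.5 h, and ERE-driven luciferase measured with ONE-Glo. Cytotoxicity was multiplexed using CellTiter-Fluor fluorescence.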
# [18] = biological target: Peroxisome proliferator-activated receptor gamma (Homo sapiens) (UniProt P37231); assay: qHTS assay to identify small molecule antagonists of the peroxisome proliferator-activated receptor gamma (PPARg) signaling pathway (AID 743191; calls by dose curve; also: nearly all actives have a fitted effect of over 30% in size; also: potency is read from the fitted curve at half-maximal effect)
# Procedure, shortened: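 GeneBLAzer PPARg UAS-bla HEK293H cells, 5 h post-plating, exposed to compounds 17 h at 37C. LiveBLAzer B/G FRET substrate added for 1 h at room temperature; beta-lactamase reporter read by fluorescence intensity.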
# [19] = qHTS assay to identify small molecule antagonists of the peroxisome proliferator-activated receptor gamma (PPARg) signaling pathway - cell viability counter screen (AID 743194); also: nearly all actives have a fitted effect of over 55% in size
# Procedure, shortened: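 Cytotoxicity counter screen in PPARg-bla HEK293H cells, same wells as reporter assay. Compounds plus 50 nM rosiglitazone (final) for 17 h at 37 C, then viability read by CellTiter-Glo luminescence.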
# Aryl hydrocarbon receptor (Homo sapiens), sequence (P35869 whole entry, looked up): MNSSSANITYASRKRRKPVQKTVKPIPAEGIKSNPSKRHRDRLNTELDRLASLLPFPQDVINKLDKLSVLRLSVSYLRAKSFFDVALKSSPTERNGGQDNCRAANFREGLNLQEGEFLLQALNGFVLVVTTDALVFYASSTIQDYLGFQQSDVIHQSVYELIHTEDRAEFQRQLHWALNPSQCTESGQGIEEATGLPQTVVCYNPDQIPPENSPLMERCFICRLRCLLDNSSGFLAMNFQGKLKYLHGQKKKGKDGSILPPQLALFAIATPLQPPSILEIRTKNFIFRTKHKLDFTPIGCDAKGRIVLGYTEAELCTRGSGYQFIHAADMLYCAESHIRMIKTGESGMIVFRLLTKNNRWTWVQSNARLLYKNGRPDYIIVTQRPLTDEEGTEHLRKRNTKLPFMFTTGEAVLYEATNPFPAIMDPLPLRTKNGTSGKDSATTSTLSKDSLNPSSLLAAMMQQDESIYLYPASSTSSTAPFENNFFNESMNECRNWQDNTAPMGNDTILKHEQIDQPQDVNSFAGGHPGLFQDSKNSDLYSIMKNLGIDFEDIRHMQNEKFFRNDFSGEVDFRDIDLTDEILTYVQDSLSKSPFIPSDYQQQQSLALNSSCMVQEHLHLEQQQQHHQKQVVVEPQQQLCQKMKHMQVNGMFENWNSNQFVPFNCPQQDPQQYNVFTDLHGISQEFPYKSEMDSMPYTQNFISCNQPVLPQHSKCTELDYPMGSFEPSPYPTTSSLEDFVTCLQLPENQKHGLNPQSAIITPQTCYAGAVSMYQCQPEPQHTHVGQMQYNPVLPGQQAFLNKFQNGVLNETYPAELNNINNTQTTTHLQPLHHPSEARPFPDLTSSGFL
# Peroxisome proliferator-activated receptor gamma (Homo sapiens), sequence (P37231 whole entry, looked up): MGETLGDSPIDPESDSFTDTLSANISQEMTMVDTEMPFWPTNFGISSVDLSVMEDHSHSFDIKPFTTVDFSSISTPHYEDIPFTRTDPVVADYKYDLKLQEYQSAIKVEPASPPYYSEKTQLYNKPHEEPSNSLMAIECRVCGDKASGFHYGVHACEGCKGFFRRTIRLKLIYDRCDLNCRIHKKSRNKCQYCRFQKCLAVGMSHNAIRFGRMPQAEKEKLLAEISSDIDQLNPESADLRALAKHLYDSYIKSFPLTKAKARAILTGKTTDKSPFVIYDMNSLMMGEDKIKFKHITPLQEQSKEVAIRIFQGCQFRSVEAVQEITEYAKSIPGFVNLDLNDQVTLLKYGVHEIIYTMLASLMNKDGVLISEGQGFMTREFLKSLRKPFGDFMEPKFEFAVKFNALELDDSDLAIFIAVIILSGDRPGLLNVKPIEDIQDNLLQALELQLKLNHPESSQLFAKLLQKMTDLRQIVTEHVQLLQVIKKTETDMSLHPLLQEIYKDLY
# Estrogen receptor (Homo sapiens), sequence (P03372 whole entry, looked up): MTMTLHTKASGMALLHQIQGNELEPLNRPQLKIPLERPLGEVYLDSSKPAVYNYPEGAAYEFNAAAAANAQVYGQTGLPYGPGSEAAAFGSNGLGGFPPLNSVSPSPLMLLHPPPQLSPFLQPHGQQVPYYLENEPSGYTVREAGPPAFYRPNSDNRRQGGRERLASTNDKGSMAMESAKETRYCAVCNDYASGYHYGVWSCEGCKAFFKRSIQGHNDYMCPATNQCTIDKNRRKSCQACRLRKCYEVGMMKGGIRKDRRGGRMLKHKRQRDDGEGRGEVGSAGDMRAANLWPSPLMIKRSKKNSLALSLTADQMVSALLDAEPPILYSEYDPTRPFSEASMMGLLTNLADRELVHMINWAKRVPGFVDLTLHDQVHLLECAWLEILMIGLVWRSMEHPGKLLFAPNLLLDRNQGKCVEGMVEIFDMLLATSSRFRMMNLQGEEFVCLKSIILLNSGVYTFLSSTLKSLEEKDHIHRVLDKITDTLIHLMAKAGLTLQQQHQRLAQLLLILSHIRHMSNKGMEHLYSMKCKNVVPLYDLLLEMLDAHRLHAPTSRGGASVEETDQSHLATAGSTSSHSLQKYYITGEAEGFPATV
# Peroxisome proliferator-activated receptor delta (Homo sapiens), sequence (Q03181 whole entry, looked up): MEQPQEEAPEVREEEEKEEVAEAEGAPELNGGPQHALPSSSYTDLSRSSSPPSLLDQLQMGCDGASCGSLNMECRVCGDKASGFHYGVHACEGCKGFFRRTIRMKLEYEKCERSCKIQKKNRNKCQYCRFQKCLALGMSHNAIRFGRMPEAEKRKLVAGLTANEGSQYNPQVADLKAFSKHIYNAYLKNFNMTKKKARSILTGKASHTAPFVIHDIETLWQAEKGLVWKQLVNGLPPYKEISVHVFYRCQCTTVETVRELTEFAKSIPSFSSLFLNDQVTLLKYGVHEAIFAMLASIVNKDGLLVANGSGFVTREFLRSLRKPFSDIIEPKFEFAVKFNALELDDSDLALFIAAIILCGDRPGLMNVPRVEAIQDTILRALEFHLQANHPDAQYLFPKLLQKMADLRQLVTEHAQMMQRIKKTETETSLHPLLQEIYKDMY
# Aromatase (Homo sapiens), sequence (P11511 whole entry, looked up): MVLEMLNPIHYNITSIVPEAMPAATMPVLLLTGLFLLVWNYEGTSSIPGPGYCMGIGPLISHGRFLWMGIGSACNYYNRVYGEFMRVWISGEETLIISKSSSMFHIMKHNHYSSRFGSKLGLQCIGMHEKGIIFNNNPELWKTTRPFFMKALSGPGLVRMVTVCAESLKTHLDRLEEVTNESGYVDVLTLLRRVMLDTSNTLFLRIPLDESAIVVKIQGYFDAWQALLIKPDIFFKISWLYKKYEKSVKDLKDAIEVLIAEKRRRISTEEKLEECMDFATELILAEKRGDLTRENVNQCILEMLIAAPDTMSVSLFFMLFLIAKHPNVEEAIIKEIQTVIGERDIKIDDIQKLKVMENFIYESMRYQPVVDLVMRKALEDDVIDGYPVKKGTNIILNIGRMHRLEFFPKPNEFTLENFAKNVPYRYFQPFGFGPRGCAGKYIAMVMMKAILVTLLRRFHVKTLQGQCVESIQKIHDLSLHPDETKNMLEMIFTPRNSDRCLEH
Structure (SMILES),outcome [1],Potency [2],outcome [3],Potency [4],Potency [5],Potency (Aromatase (Homo sapiens)),Potency [6],Potency [7],Potency [8],Potency [9],Potency [10],Potency [11],outcome [12],outcome [13],Potency [14],Potency [15],Potency [16],Potency [17],Potency [18],Potency [19]
O=C(OCCCCCOC(=O)c1ccccc1)c1ccccc1,inactive,inactive,inactive,inactive,inactive,inactive,inactive,inactive,inactive,inactive,inactive,inactive,inactive,inactive,inactive,inactive,–,–,–,–
O=C(O)c1cccnc1Nc1cccc(C(F)(F)F)c1,inactive,–,inactive,inactive,inactive,inactive,inactive,inactive,inactive,–,–,inactive,–,inactive,inactive,–,inactive,inactive,11.9 µM (active),–
CCOc1ccc(NC(C)=O)cc1N,inactive,inactive,inactive,inactive,inactive,inactive,inactive,–,inactive,–,inactive,inactive,inactive,–,inactive,inactive,–,–,inactive,inactive
O=C(O)c1c2ccccc2cc2ccccc12,inactive,inactive,–,inactive,inactive,inactive,inactive,inactive,–,–,inactive,inactive,inactive,inactive,inactive,–,inactive,inactive,inactive,inactive
Clc1cc(Cl)c2c(c1)N=C1CCCCCN1C2,inactive,–,inactive,inactive,inactive,inactive,inactive,inactive,inactive,inactive,inactive,inactive,inactive,inactive,inactive,inactive,23.7 µM (active),–,–,inactive
CC(C)(C)NCC(O)COc1ccc(NC(=O)NC2CCCCC2)cc1 (centres undefined),inactive,inactive,inactive,inactive,inactive,inactive,inactive,–,–,inactive,inactive,inactive,inactive,inactive,–,inactive,–,–,inactive,inactive
O=C(O)c1cccc(C(=O)O)c1C(=O)O,inactive,inactive,–,inactive,inactive,inactive,inactive,inactive,inactive,inactive,–,inactive,–,inactive,inactive,–,inactive,inactive,–,inactive
O=c1[nH]nc(-c2ccc([N+](=O)[O-])o2)o1,inactive,–,inactive,inactive,–,inactive,30.6 µM (active),inactive,–,–,–,inactive,inactive,inactive,–,inactive,inactive,inactive,–,inactive
CCCCCCC/C=C/C=O,inactive,–,inactive,inactive,inactive,inactive,inactive,inactive,inactive,inactive,–,inactive,inactive,inactive,–,–,inactive,inactive,–,–
Oc1ccc(Oc2ccccc2)cc1,inactive,inactive,inactive,0.0736 µM [inconclusive] (active),inactive,–,inactive,inactive,inactive,inactive,18.3 µM (active),inactive,inactive,inactive,–,inactive,7.3 µM (active),–,–,inactive
COC(=O)/C=C/C(C)=C\C=C\C(C)=C\C=C\C=C(C)\C=C\C=C(C)\C=C\C(=O)O,inactive,inactive,inactive,inactive,inactive,inactive,inactive,inactive,inactive,inactive,–,inactive,inactive,inactive,inactive,inactive,–,–,–,inactive
FC(F)(Cl)C(F)(Cl)Cl,inactive,inactive,–,inactive,inactive,inactive,inactive,–,inactive,–,inactive,inactive,inactive,inactive,inactive,inactive,inactive,inactive,inactive,–
CCCCOC(=O)C(C)Oc1ccc(Oc2ccc(C(F)(F)F)cn2)cc1 (centres undefined),inactive,–,inactive,inactive,inactive,–,inactive,inactive,inactive,inactive,–,inactive,inactive,inactive,inactive,inactive,inactive,inactive,–,inactive
Nc1ccc(C(=O)Oc2ccccc2)c(O)c1,inactive,inactive,inactive,13.4 µM [inconclusive] (active),inactive,inactive,–,–,inactive,inactive,inactive,inactive,inactive,inactive,inactive,inactive,6.68 µM (active),–,inactive,inactive
Clc1cccc(C(c2ccc3nc[nH]c3c2)n2ccnc2)c1 (centres undefined),inactive,inactive,–,inactive,inactive,–,inactive,2.66 µM (active),–,inactive,inactive,inactive,inactive,inactive,inactive,inactive,–,11.9 µM (active),–,inactive
CC(C)(C)c1ccc(CCC=O)cc1,inactive,inactive,inactive,inactive,inactive,–,inactive,inactive,–,inactive,inactive,inactive,inactive,inactive,inactive,inactive,inactive,–,inactive,inactive

Structure (SMILES),outcome [1],Potency [2],outcome [3],Potency [4],Potency [5],Potency (Aromatase (Homo sapiens)),Potency [6],Potency [7],Potency [8],Potency [9],Potency [10],Potency [11],outcome [12],outcome [13],Potency [14],Potency [15],Potency [16],Potency [17],Potency [18],Potency [19]
O=C(O)c1ccc2cc(O)ccc2c1,inactive,inactive,inactive,inactive,inactive,inactive,inactive,inactive,inactive,inactive,inactive,inactive,inactive,inactive,inactive,inactive,–,inactive,inactive,inactive
c1ccc(-c2ccc(-c3ccccc3)cc2)cc1,inactive,inactive,inactive,inactive,inactive,–,inactive,–,inactive,inactive,inactive,inactive,inactive,–,–,inactive,0.791 µM (active),–,–,inactive
O=C1c2ccccc2C(=O)C1c1ccc2ccccc2n1,inactive,inactive,inactive,inactive,–,inactive,inactive,10.8 µM (active),–,inactive,–,inactive,inactive,inactive,inactive,inactive,–,–,inactive,inactive
COc1ccc(C(=O)c2ccc(C)cc2)c(O)c1,inactive,inactive,inactive,inactive,inactive,inactive,inactive,9.44 µM (active),–,inactive,–,inactive,inactive,inactive,inactive,inactive,13.3 µM (active) and 12.3 µM (active),–,inactive,inactive
CC1(C)CC(=O)CC(C)(C)N1,inactive,–,inactive,inactive,inactive,inactive,inactive,inactive,inactive,inactive,inactive,inactive,inactive,inactive,–,inactive,inactive,inactive,inactive,–
COc1ccc(/C=C/c2cc(OC)cc(=O)o2)cc1,inactive,inactive,inactive,inactive,inactive,inactive,inactive,–,inactive,inactive,0.443 µM (active),inactive,inactive,inactive,inactive,inactive,0.884 µM (active),–,–,inactive
Nc1cccc2c(=O)[nH][nH]c(=O)c12,inactive,–,inactive,inactive,inactive,inactive,inactive,inactive,inactive,inactive,inactive,inactive,–,inactive,inactive,inactive,inactive,inactive,inactive,inactive
CC1(C)[C@@H]2CC[C@]3(C2)[C@@H]1C(=O)CCC3(C)C,inactive,inactive,–,inactive,inactive,–,inactive,inactive,–,–,inactive,inactive,inactive,inactive,inactive,inactive,inactive,inactive,–,inactive
O=C(O)c1ccc2c(c1)nc(C(=O)NC1CCN(C3CC3)CC1)n2Cc1cc(-c2ccc(Cl)s2)on1,inactive,–,inactive,inactive,inactive,inactive,–,–,inactive,–,inactive,inactive,inactive,inactive,inactive,inactive,inactive,inactive,3.13 µM (active),inactive
C[C@H]1C[C@H]2[C@@H]3CCC4=CC(=O)C=C[C@]4(C)[C@@]3(F)[C@@H](O)C[C@]2(C)[C@@]1(O)C(=O)COP(=O)(O)O,inactive,–,inactive,inactive,inactive,inactive,inactive,inactive,–,inactive,inactive,inactive,inactive,inactive,inactive,inactive,inactive,–,–,inactive
N#CCCCC(C#N)CCC#N (centres undefined),inactive,inactive,inactive,inactive,inactive,inactive,inactive,inactive,inactive,–,inactive,inactive,inactive,inactive,inactive,inactive,–,inactive,–,–
CCC(CC)C(=O)O,inactive,–,inactive,inactive,inactive,inactive,inactive,inactive,–,inactive,inactive,inactive,inactive,inactive,inactive,inactive,inactive,inactive,–,inactive
O=Cc1ccc(Cl)c([N+](=O)[O-])c1,inactive,–,inactive,inactive,inactive,–,–,inactive,inactive,–,–,inactive,–,–,–,inactive,–,–,inactive,inactive
O=C(O)c1cc(C(=O)O)cc([N+](=O)[O-])c1,inactive,–,inactive,–,inactive,inactive,inactive,inactive,inactive,inactive,inactive,inactive,inactive,inactive,inactive,–,–,–,–,inactive
OCCOc1cccc(OCCO)c1,inactive,–,inactive,–,inactive,inactive,inactive,inactive,inactive,inactive,inactive,inactive,inactive,–,inactive,inactive,–,–,inactive,inactive
